# Screening results as filed in PubChem BioAssay.
# The entries come from a sample that favours hits as a whole.
# TbREL1 primary – TbREL1 inhibition, primary screen | 89,000 tested, 0.49% active | AID 1117264 | P86926 | TbREL1 RNA ligation, FRET fluorescence | inhibition, % at 9.66 µM;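 active = inhibition above the mean inhibition across all screened compounds plus 3 SD, cut at about 11% in these data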;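 also: 0% = plate median of test wells and 100% = NSC42067 control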
# TbREL1 confirm – TbREL1 inhibition, confirmation; shares compounds with TbREL1 primary; TbREL1 RNA ligation, FRET fluorescence; inhibition, % at 9.66 µM; 390 tested, 37% active; AID 1117282;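 active = mean inhibition across replicates above a set limit taken from the earlier primary screen, cut at about 11% in these data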;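 also: 0% = REL1 with substrate and DMSO and 100% = REL1 plus control inhibitor NSC42067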
# The depositor's hits bear a star.
SMILES,TbREL1 primary,others
CC1CN(CC(O)COC(c2ccccc2)c2ccccc2)CC(C)O1 (centres undefined),5,
CN(C)CCOCCOc1ccccc1-c1ccccc1,15*,TbREL1 confirm=6
Clc1ccc(OCCNCCc2ccccc2)cc1,4,
CN1CCN(C(=O)/C=C/c2cn(-c3ccccc3)nc2-c2ccc3c(c2)OCCO3)CC1,-4,
CC1CC(C)CN(CCCNS(=O)(=O)c2cc3c(cc2Br)CCN3C(=O)C2CC2)C1 (centres undefined),2,
CSc1ccc(C=NNC(=O)c2cc(-c3ccc(Cl)cc3)n[nH]2)cc1,1,
COc1cc(/C=N/NC(=O)c2cccs2)ccc1OCc1ccccc1,0,
C[C@@H]1[C@H](O)[C@@H](C)/C=C/C=C/C=C/C=C/C=C/C=C/C=C/[C@H](OC2O[C@H](C)[C@@H](O)[C@H](N)[C@@H]2O)C[C@@H]2O[C@](O)(C[C@@H](O)C[C@@H](O)[C@H](O)CC[C@@H](O)C[C@@H](O)CC(=O)O[C@H]1C)C[C@H](O)[C@H]2C(=O)O (some centres undefined),-5,
CC(C)C[C@H](NC1(C(=O)NC2CCCCC2)CCCCC1)C(=O)NCCc1c[nH]c2ccccc12,-6,
C=CCc1ccc(OCCCOc2ccc(C)cc2OC)c(OC)c1,1,
CC1=NN(c2ccccc2)C(=O)/C1=C/N(C)C,12*,TbREL1 confirm=6
COc1ccc(CNS(=O)(=O)c2cc3c(cc2Br)CC(C)N3C(C)=O)cc1 (centres undefined),-4,
